# Source: PubChem
# Most compounds without a hit are left out; they make up all but 4.1% or so of the library.
# TRPM1 prom inh: reduces MITF-dependent TRPM1 promoter luciferase signal; hit rate 0.83% among 330,000; SK-MEL-5 TRPM1 promoter luciferase, 24 h; AID 488899; inhibition, % at 12.5 µM;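 active means mean inhibition across replicates of 60% or more, whatever share of single replicates reaches that level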
# TWEAK Fn14 block: TWEAK-Fn14 signaling inhibition. TWEAK-stimulated Fn14 reporter cells, luciferase luminescence, 8 h. inhibition, % at 10 µM. hit rate 2% among 360,000; in the data active means inhibition above about 50%
# Shn3 inh set2: inhibitors of Schnurri-3 3'UTR reporter in osteoblasts. Clone20 osteoblast Shn3 3'UTR firefly luciferase, 24 h. inhibition, % at 12.5 µM. hit rate 0.52% among 360,000. AID 588674;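 active means mean inhibition of at least 75% with every replicate also reaching 75%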;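 further: 0% = median of neutral control wells and 100% = pilot-screen positive control compound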
# Peg3 prom inh: Peg3 promoter activity inhibition. HeLa PEG-Prom luciferase reporter, luminescence, overnight. hit rate 1.7% among 360,000. inhibition, % at 20 µM;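 active means inhibition of at least 50% at 20 µM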
# TROY signal inh: blocks TROY-dependent signaling in reporter cells | AID 1347056 | hit rate 0.98% among 360,000 | Q293 LMP1-TROYcd NF-kB luciferase reporter, 4 h | inhibition, % at 10 µM;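 active means compounds whose plate-normalised and pattern-corrected inhibition of the luciferase reporter signal at the single screening dose is 50% or more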
# EBV LMP1 NFkB: reduces LMP1-driven NF-kappaB luciferase signal. LMP1-induced NF-kappaB luciferase reporter cells, luminescence. inhibition, % at 12.5 µM. hit rate 0.69% among 350,000; in the data active means inhibition above about 41%;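 further: 0% = neutral control wells and 100% = reference inhibitor control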
# * hit, by the source's call; . = no result given; ! = a repeat was not active.
SMILES,TRPM1 prom inh,TWEAK Fn14 block,Shn3 inh set2,Peg3 prom inh,TROY signal inh,EBV LMP1 NFkB
COc1ccc(CCN2C(=O)CSC2=S)cc1OC,15,3,0,60*,-12,26
Cn1c(SC2=CS(=O)(=O)c3ccccc32)nc2ccccc21,65*,88*,46,99*,56*,-61
CC(=O)c1sc(NC(=O)C2(F)C(F)(F)C(F)(F)C(F)(F)C(F)(F)C2(F)F)nc1C,46,65*,2,39,62*,5
Cc1ccc(S(=O)(=O)Nc2cccc(C(=O)NCC(c3ccco3)N3CCCC3)c2)cc1F (stereo not drawn),-6,12,12,7,4,5
CC(C)(C)OC(=O)NC1CCN(S(=O)(=O)c2ccc3c(c2)OCCO3)CC1,7,3,33,4,4,-2
COC(=O)C1=C(C)N(Cc2ccccc2)C(=NCC(C)C)N[C@H]1c1cccc(C(F)(F)F)c1,96*,-37,7,103*,1,-4
COc1ccccc1-c1cc(C(F)(F)F)nc(S(=O)(=O)CCCC(=O)N2CCOCC2)n1,80*,38,83,103*,58*,-19
Cc1ccc2c(c1)c(CC(=O)Nc1ccc(F)cc1)c(C(=O)O)n2C,0,106*,-11,15,14,-5
CC(C)(C)C1CCC(=NNC(=O)C2COc3ccccc3O2)CC1 (stereo not drawn),-6,18,10,0,-6,3
CCOC(=O)C1=C(Cc2ccc(Cl)cc2)C(=O)c2ccccc2C1=O,17,35,78,50*,34,6
CCC(=O)N/N=C/c1ccc(-c2ccc([N+](=O)[O-])cc2)o1,-18,-2,-17,-36,-5,-2
Oc1cccc(NC(=S)Nc2ccc(SC(F)F)cc2)c1,-18,-1,-1,-136,-16,-4
CCn1c(C)cc(C(=O)CN2C(=O)c3ccccc3S2(=O)=O)c1C,68*,93*,67,80*,83*,73*
C[C@H](NC(=O)c1ncn2c1C(=O)NC[C@@H]2C)C(=O)OC(C)(C)C,.,-6,2,-1,-3,1
CCOc1ccc(NC(=O)CC2C(=O)N(C)C(=S)N2CCCc2ccccc2)cc1 (stereo not drawn),-2,-10,22,4,18,5
O=C(NNC(=O)c1ccc(-n2cncn2)c([N+](=O)[O-])c1)c1cccc(Cl)c1,-5,-2,-19,-7,-23,5
CCN(Cc1ccccc1)C(=O)c1nn(-c2ccc(OC)cc2)c(=O)c2c1c1ccccc1n2C,2,26,24,68*,-6,12
O=C1CC2(CCN(C(=O)COc3ccc(Cl)cc3)CC2)Oc2ccccc21,-7,-6,6,5,-4,-2
CCc1cccc(C)c1NC(=O)CC1Oc2ccc(C)cc2NC1=O (stereo not drawn),-15,0,15,-6,-9,-2
CCCCC1C(=O)N(c2ccccc2)N(c2ccccc2)C1=O,-2,15,-11,-14,3,10
CCN(CC)S(=O)(=O)c1cc([N+](=O)[O-])ccc1NNC(=O)Nc1ccc(Cl)c(Cl)c1,38,59*,.,49,54*,46*
Cc1[nH]c2ccccc2c1C1=CC(=O)C=CC1=O,56,46,66,76*,7,-8
Cc1cnc(C)c(Nc2nc(C(N)Cc3ccccc3)cs2)n1 (stereo not drawn),.,-3,2,-4,-9,.
CC(C)Nc1nc(-c2ccncc2)nc(-c2ccccc2)c1C#N,-13,-1,20,2,-4,-11
CCCn1c(SCC(=O)N(C2CCCCC2)C2CCS(=O)(=O)C2)n[nH]c1=O (stereo not drawn),7,1,-12,-7,-16,19
SMILES,TRPM1 prom inh,TWEAK Fn14 block,Shn3 inh set2,Peg3 prom inh,TROY signal inh,EBV LMP1 NFkB
O=C1c2ccccc2C(c2nnnn2-c2ccc3c(c2)OCCO3)N1Cc1ccco1 (stereo not drawn),.,15,.,.,-18,.
O=C(O)C(Cc1ccccc1)N1C(=O)c2cccc3cccc(c23)C1=O (stereo not drawn),13,10,-7,12,10,6
COc1ccccc1NS(=O)(=O)c1cc([N+](=O)[O-])ccc1N/N=C/c1c[nH]c2ccccc12,8,56*,24,37,52*,-11
COc1cc(NC(=S)NC(=O)CCc2ccccc2)cc(OC)c1,9,8,8,-2,1,0
C=CCSc1nnc(NC(=O)c2c(CC)noc2C)s1,11,13,1,7,10,-5
O=C(O)CN1C(=O)/C(=C\c2cc(Br)ccc2OCc2ccc(Cl)cc2Cl)SC1=S,1,3,5,1,87*,-2
O=C(N/N=C/c1cc(Br)cc(Br)c1O)c1cccc(S(=O)(=O)N2CCOCC2)c1,27,4,7,55*,24,27
O=C1C=CC(=O)N1c1cccc(-c2ccccc2)c1,-10,-9,61,109*,-29,23
CNC(=O)c1cc(Oc2ccc(NC(=O)Nc3ccc(Cl)c(C(F)(F)F)c3)cc2)ccn1,17,84*,73,49,62*,68*
O=C(CN(Cc1cccs1)C(=O)CNS(=O)(=O)c1ccccc1)NCc1ccco1,10,-3,-7,10,7,90*
O=C(O)c1cccc2c1C(=O)c1ccc(-c3ccc(F)cc3F)cc1S2(=O)=O,5,9,8,5,-9,4
C=CCN1C(=O)N(c2ccccc2)C(=O)C1CC(=O)Nc1ccc(OC)cc1 (stereo not drawn),-8,2,-15,14,6,3
Cc1nc2ccccc2n1/N=C/c1ccc([N+](=O)[O-])o1,10,11,4,-8,3,3
CCOC(=O)C(=Cc1ccc(N(C)C)cc1)C(=O)c1ccccc1,.,35,15,4,11,.
CC1(C)CC(=O)C2=C(C1)NC(Nc1nc3ccccc3o1)=NC2c1ccccn1 (stereo not drawn),7,2,8,-3,-32,-10
Cc1ccc(C(=O)OCC(=O)NC2CCCC(C)C2C)cc1S(=O)(=O)N1CCCCC1 (stereo not drawn),22,2,18,18,17,2
O=C(Nc1ccc(NC(=O)c2ccc3c(c2)OCCO3)cc1)c1ccccc1,0,-41,3,100*,16,19
Cc1ccc(/C=C2\SC(=O)N(CCNC(=O)C3CSC4(C)CCC(=O)N34)C2=O)cc1 (stereo not drawn),-13,-15,-25,-81,-20,6
COC(=O)C1=C(C(=O)OC)[C@@H]2N(C)c3ccccc3[C@@]23C[C@@H](C(=O)OC)N(C(=O)c2cccs2)C3=N1,0,25,-9,36,24,-1
CCOC(=O)C1CCN(S(=O)(=O)c2cc3c4c(c2)C(C)C(=O)N4CCC3)CC1 (stereo not drawn),3,-4,-18,-20,-1,8
Cc1ccc(NC(=O)c2csc(-c3ccccc3)c2C)cc1,16,81*,56,30,74*,45*
CCN(c1ccccc1)S(=O)(=O)c1cccc(C(=O)NCc2ccccn2)c1,-12,2,-26,9,12,-11
